34 compounds from the supplement of paper PMC10811239 can be followed below.

The structures appear in SMILES notation. Counter-ions that a name gives are not always drawn.

The subject of the first experiment is LEGO organoid PTCC (PTEN-/-; TP53-/-; CDKN2A-/-; CDKN2B-/-). The experiment can be described thus: bioluminescence (viable cell) signal fold change after vs before treatment, normalised to DMSO (ratio); higher = more tumour cell growth / less inhibition. Particulars: 10 µM; treatment time 6 days. How it is done: (§1)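 Luc2-labelled iPSC-derived glioblastoma-like organoids (LEGOs, genotypes PT = PTEN-/-;TP53-/-, PTCC = plus CDKN2A/B-/-, PTN = plus NF1-/-) were treated with 10 uM drug for 6 days (applied every other day) at 37 C. Bioluminescence imaging was done before treatment and 2 days after the last dose. BLI signals were normalised to the DMSO control on the same day and then to the pre-treatment signal (N=3).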
As for `NC(CO)(CO)CO.O=C(c1ccccc1)c1ccc2n1CCC2C(=O)O` (centres undefined) [Ketorolac tromethamine salt], the bioluminescence turned out to be 1.57.

For `Cc1cccc(N(C)C(=S)Oc2ccc3ccccc3c2)c1` [Tolnaftate], the bioluminescence was 0.931.

As for `CCCCCOC(=O)Nc1nc(=O)n([C@@H]2O[C@H](C)[C@@H](O)[C@H]2O)cc1F` [Capecitabine], the bioluminescence amounted to 1.71.

As to `NCCS(=O)(=O)O` [Taurine], the bioluminescence came to 0.71.

For `Nc1ccn([C@@H]2O[C@H](CO)[C@@H](O)[C@@H]2O)c(=O)n1` [Cytarabine], the bioluminescence worked out at 1.15.

Take `Cc1[nH]c(=O)c(C#N)cc1-c1ccncc1` [Milrinone]: the bioluminescence was 1.63.

The next experiment concerns LEGO organoid PTN (PTEN-/-; TP53-/-; NF1-/-). The experiment is described as above. Particulars: 10 µM; treatment time 6 days. Here is the method:
as §1
Consider `COc1cc2ncnc(Nc3ccc(F)c(Cl)c3)c2cc1OCCCN1CCOCC1` [Gefitinib], for which the bioluminescence is 2.43.

`OCCN1CCN(CCCN2c3ccccc3Sc3ccc(Cl)cc32)CC1` [Perphenazine]: the bioluminescence was 1.74.

Take `COCCOC(=O)C1=C(C)NC(C)=C(C(=O)OC(C)C)C1c1cccc([N+](=O)[O-])c1` (centres undefined) [Nimodipine]: the bioluminescence was 1.19.

Consider `CO/N=C(\C(=O)N[C@@H]1C(=O)N2C(C(=O)[O-])=C(CSc3nc(=O)c([O-])nn3C)CS[C@H]12)c1csc(N)n1.CO/N=C(\C(=O)N[C@@H]1C(=O)N2C(C(=O)[O-])=C(CSc3nc(=O)c([O-])nn3C)CS[C@H]12)c1csc(N)n1.O.O.O.O.O.O.O.[Na+].[Na+].[Na+].[Na+]` [Ceftriaxone sodium], for which the bioluminescence is 2.01.

Turning to `NC(=O)OCC(COC(N)=O)c1ccccc1` [Felbamate], the bioluminescence stood at 0.547.

On to `O.O.O.O.[Li][O]C(=O)CC(O)(CC(=O)[O][Li])C(=O)[O][Li]` [Lithium citrate tetrahydrate], for which the bioluminescence was 1.25.

As for `CS(=O)(=O)O.Cc1ccc(NC(=O)c2ccc(CN3CCN(C)CC3)cc2)cc1Nc1nccc(-c2cccnc2)n1` [Imatinib Mesylate], the bioluminescence was determined as 2.11.

Regarding `NC(=O)N[C@@H](CCC(=O)O)C(=O)O` [Carglumic Acid], the bioluminescence worked out at 1.55.

Turning to `CS(=O)(=O)c1ccc(C2=C(c3ccccc3)C(=O)OC2)cc1` [Rofecoxib], the bioluminescence was 2.18.

For `NC[C@H]1CC[C@H](C(=O)O)CC1` [Amstat], the bioluminescence was found to be 0.778.

Consider `CCc1cc(/C(C)=N/OCc2ccc(C3CCCCC3)c(C(F)(F)F)c2)ccc1CN1CC(C(=O)O)C1` [Siponimod], for which the bioluminescence is 0.811.

As to `O=c1[nH]c(=O)n(C2CCCO2)cc1F` (centres undefined) [Tegafur], the bioluminescence was 0.727.

As to `COc1cc(Nc2ncc(F)c(Nc3ccc4c(n3)N(COP(=O)(O)O)C(=O)C(C)(C)O4)n2)cc(OC)c1OC` [Fostamatinib], the bioluminescence was 0.0646.

Take `COC(=O)/C=C/C(=O)OC` [Dimethyl fumarate]: the bioluminescence amounted to 1.44.

For `CN1CCN2c3ncccc3Cc3ccccc3C2C1` (centres undefined) [Mirtazapine], the bioluminescence stood at 0.789.

In the case of `O=C1NC(=O)C(c2ccccc2)(c2ccccc2)N1` [Phenytoin], the bioluminescence worked out at 1.39.

For `CC(C)Cc1ccc(C(C)C(=O)O)cc1` (centres undefined) [Ibuprofen], the bioluminescence was 1.57.

For the compound `Cl.Nc1c2c(nc3ccccc13)CCCC2.O` [Tacrine hydrochloride hydrate], the bioluminescence was 1.22.

Take `Nc1ncn([C@H]2C[C@H](O)[C@@H](CO)O2)c(=O)n1` [Decitabine]: the bioluminescence came to 1.09.

Consider `C/C(O)=C(\C#N)C(=O)Nc1ccc(C(F)(F)F)cc1` [Teriflunomide], for which the bioluminescence was found to be 2.32.

Turning to `CC(=O)NCCCS(=O)(=O)[O-].CC(=O)NCCCS(=O)(=O)[O-].[Ca+2]` [Acamprosate calcium], the bioluminescence was determined as 1.11.

For the compound `CN(Cc1cnc2nc(N)nc(N)c2n1)c1ccc(C(=O)N[C@@H](CCC(=O)O)C(=O)O)cc1` [Methotrexate], the bioluminescence worked out at 0.813.

On to `CC(=O)Nc1nnc(S(N)(=O)=O)s1` [Acetazolamide], for which the bioluminescence worked out at 2.04.

`C[C@@H]1COCCN1c1cc(C2([S@](C)(=N)=O)CC2)nc(-c2ccnc3[nH]ccc23)n1` [Ceralasertib]: the bioluminescence was found to be 0.823.

For `CC(C(=O)O)c1cccc(C(=O)c2ccccc2)c1` (centres undefined) [Ketoprofen], the bioluminescence is 1.02.

Consider `Cn1c(=O)c2[nH]cnc2n(C)c1=O` [Theophylline], for which the bioluminescence was found to be 2.42.

For the compound `CCc1c2c(nc3ccc(OC(=O)N4CCC(N5CCCCC5)CC4)cc13)-c1cc3c(c(=O)n1C2)COC(=O)[C@]3(O)CC` [Irinotecan], the bioluminescence amounted to 0.884.

Consider `CC(=O)OCC(=O)[C@@]1(O)[C@H](C)C[C@H]2[C@@H]3CCC4=CC(=O)C=C[C@]4(C)[C@@]3(F)[C@@H](O)C[C@@]21C` [Dexamethason acetate], for which the bioluminescence is 1.53.
